Assay results from PubChem BioAssay (NCATS).
Inconclusive results are not listed. Where a call stands in place of a potency, no number is given. Activity calls are given as the source filed them. Unless noted, calls come from the whole dose curve; as a rule, active = well fitted curve in the direction sought with a large enough effect; inconclusive = small, poorly fitted or top-dose-only effect, or another doubt; inactive = no such curve, though single readings can be large; an effect the other way counts as inactive or inconclusive.

Assays:
[1] = biological target: Luciferin 4-monooxygenase (Photinus pyralis) (UniProt P08659); experiment: Biochemical firefly luciferase enzyme assay for NPC (AID 624030);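 note: purified P. pyralis luciferase at 10 nM with luciferin and ATP substrate; nearly all actives have a fitted effect of over 70% in size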
Method in brief: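 Direct inhibition of firefly luciferase enzyme (10 nM final, 50 mM Tris Acetate) assessed by luminescence within 5 minutes. Percent activity scaled between DMSO and PTC124 positive control, with concentration-effect curves classified by fit quality and response.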

[2] = qHTS Assay for Identifying Gametocytocidal Compounds (AID 743244);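 note: actives lower the fluorescent signal which means gametocytes are killed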; conditions: P. falciparum 3D7 stage III-V gametocytes, alamarBlue, 72 h; max response: stronger effect = lower value
Method in brief: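 Compounds are pinned into medium, gametocytes (stage III–V, 3D7, 20,000 cells/well) added, and plates held 72 h at 37 °C in 5% CO2. AlamarBlue follows for 24 h before fluorescence reading.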

[3] = P-glycoprotein substrates identified in KB-8-5-11 adenocarcinoma cell line, qHTS therapeutic library screen (AID 1346987); note: nearly all actives have a fitted effect of over 65% in size
Method in brief: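 Human cervical adenocarcinoma KB-8-5-11 cells, selected in colchicine to over-express P-gp and assayed without it, were exposed for 72 h to titrated compounds. An ATP-based luminescent viability signal gave AC50.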

[4] = test system: KB-3-1; experiment: Cytotoxic Profiling of Annotated Libraries Using Quantitative High-Throughput Screening (AID 1296008); conditions: Five cell lines viability, CellTiter-Glo ATP luminescence, 48-72 h; max response: stronger effect = lower value; note: nearly all actives have a fitted effect of over 60% in size
Method in brief: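 Cytotoxicity was measured as CellTiter-Glo ATP luminescence, read after 10 min at room temperature. Compound treatment of the cells lasted 48 or 72 hr at 37 degrees Celsius in a qHTS format.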

[5] = Drug repurposing screens with cells derived from glioblastoma tumor samples (AID 1345199); conditions: GBM patient neurospheres viability, ATP luminescence, 48 h; Potency: tumour line A; series mostly up to 45.9 µM; note: nearly all actives have a fitted effect of over 40% in size
Method in brief: (§1)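 Primary testing used CD133+ neurospheres from four GBM patients, seven concentrations, 48 h exposure and ATP-based viability; confirmation added three slower-growing patient lines.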

[6] = test system: astro; experiment: as above; conditions: viability, ATP luminescence, 48 h; series mostly up to 45.9 µM
Method in brief: as §1

[7] = Confirmation and Secondary Assay for Modulators of Hemoglobin Beta Chain Splicing at IVS2 654 locus (AID 910);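 note: HeLa cells stably carrying EGFP split by mutant beta-globin IVS2-654 intron; per-well total GFP intensity by laser scanning cytometry after 2-day treatment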
Method in brief: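 Readout: per-well total peak green fluorescence (488 nm ex, 500–520 nm em) from objects 5–250 µm, reflecting correct splicing of an EGFP-654 reporter. Compounds were applied for 2 days at 37 °C to overnight-plated HeLa EGFP-654 cells; controls were DMSO and 500 nM IVS2-654 PNA.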

[8] = Confirmation and Secondary Assay for Modulators of Hemoglobin Beta Chain Splicing at IVS2 705 locus (AID 930);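 note: HeLa cells stably expressing the EGFP-705 splicing reporter; GFP fluorescence per well restored by corrected splicing of the IVS2-705 intron in EGFP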
Method in brief: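 First, HeLa EGFP-705 cells are seeded at 500/well in Optimem with 2% FCS and left overnight. Next, compound or DMSO is added for 2 days. Finally wells are laser-scanned and total peak GFP intensity scored.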

[9] = qHTS Assay for Lipid Storage Modulators (AID 1519; calls by dose curve); conditions: Drosophila S3 cells, BODIPY lipid droplet/cell ratio, laser cytometry, cells loaded with oleic acid
Method in brief: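 Cells seeded at 5,000 per well were treated with compounds over a concentration series and loaded with oleic acid (400 uM, as added). Lipid droplet fluorescence (488 nm excitation, 500-530 nm channel) was read by laser-scanning cytometry and normalized to 20 uM Triacsin C.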

[10] = biological target: Ubiquitin carboxyl-terminal hydrolase 1 (Homo sapiens) (UniProt O94782); experiment: Inhibitors of USP1/UAF1: Pilot qHTS (AID 504865);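 note: rhodamine fluorescence freed from ubiquitin-rhodamine substrate followed over time; top concentration of the series differs between compounds; nearly all actives have a fitted effect of over 35% in size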
Method in brief: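 Deubiquitinase activity followed as kinetic rhodamine fluorescence release from 150 nM Ub-Rho. 1 nM USP1/UAF1 with compound, after 15 min room-temperature preincubation, in HEPES pH 7.8 buffer containing TCEP, EDTA, BSA and Tween-20.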

Sequence of Luciferin 4-monooxygenase (Photinus pyralis) (P08659 whole entry, looked up): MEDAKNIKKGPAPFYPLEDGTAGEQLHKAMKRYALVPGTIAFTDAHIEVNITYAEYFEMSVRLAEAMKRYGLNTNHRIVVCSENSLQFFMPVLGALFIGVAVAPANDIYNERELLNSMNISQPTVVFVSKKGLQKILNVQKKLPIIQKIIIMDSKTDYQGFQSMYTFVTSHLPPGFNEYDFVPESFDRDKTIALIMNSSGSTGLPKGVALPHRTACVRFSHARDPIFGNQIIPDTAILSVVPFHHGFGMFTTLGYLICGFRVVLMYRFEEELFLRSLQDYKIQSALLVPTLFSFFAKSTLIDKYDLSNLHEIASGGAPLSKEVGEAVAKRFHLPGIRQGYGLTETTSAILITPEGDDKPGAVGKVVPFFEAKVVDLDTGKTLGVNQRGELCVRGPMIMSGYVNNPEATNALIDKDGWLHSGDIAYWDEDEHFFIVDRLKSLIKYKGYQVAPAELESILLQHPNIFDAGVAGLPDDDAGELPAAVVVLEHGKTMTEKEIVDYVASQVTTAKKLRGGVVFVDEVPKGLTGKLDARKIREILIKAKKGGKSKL
Sequence of Ubiquitin carboxyl-terminal hydrolase 1 (Homo sapiens) (O94782 whole entry, looked up): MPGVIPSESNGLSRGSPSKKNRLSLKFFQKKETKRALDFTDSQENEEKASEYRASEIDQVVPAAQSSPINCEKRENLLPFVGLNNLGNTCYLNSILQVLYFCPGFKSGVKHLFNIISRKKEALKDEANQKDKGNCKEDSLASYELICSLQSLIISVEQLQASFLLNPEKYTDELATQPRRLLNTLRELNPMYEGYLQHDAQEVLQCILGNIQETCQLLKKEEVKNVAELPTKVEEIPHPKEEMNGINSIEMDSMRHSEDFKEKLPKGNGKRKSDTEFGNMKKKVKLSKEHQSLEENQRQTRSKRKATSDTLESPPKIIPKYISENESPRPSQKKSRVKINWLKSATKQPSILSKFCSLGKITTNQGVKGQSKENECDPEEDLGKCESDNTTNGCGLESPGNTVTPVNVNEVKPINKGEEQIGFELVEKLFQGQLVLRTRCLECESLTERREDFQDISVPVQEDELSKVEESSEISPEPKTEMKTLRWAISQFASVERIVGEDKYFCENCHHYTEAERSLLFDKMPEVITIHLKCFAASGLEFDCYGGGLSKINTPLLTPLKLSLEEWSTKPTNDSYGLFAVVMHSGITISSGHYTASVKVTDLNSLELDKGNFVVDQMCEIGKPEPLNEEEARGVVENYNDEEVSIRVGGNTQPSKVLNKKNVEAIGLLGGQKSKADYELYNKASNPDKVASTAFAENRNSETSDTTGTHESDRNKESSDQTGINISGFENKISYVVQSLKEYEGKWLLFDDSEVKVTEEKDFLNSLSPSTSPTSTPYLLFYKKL

**Q.** What does the source list for `O=C(O)CCCO`?
**A.** Potency [1]: inactive; max response [2]: 2.34% (inactive); Potency [3]: inactive; max response [4]: 4.02% (inactive); Potency [5]: inactive; Potency [6]: inactive

**Q.** With `CCN(CC)/[N+]([O-])=N/O` as the compound, how does the Potency [7] read?
**A.** Its Potency is “inactive”.

**Q.** What about the outcome [8] of the same compound?
**A.** Its outcome is “inactive”.

**Q.** What about the activity change, negative = inhibition ([9]; at 57.5 µM (top of the series)) of the same compound?
**A.** Its activity change, negative = inhibition is 8.09% (inactive).

**Q.** What about the max response ([9]; measured here: cell count channel max response) of the same compound?
**A.** The max response was -15%.

**Q.** What about the max response ([9]; measured here: lipid channel max response) of the same compound?
**A.** Its max response is -4.74%.

**Q.** And the Potency [10]?
**A.** Its Potency is “inactive”.

**Q.** And the Potency [1]?
**A.** Its Potency is “inactive”.

**Q.** And the Potency [3]?
**A.** The Potency was “inactive”.

**Q.** And the max response [4]?
**A.** Its max response is -8.01% (inactive).

**Q.** What about the Potency [5] of the same compound?
**A.** The Potency was “inactive”.

**Q.** What about the Potency [6] of the same compound?
**A.** The Potency was “inactive”.

**Q.** Which Potency [1] does the source give for `COc1cc(C[C@H](C)N)c(OC)cc1Br` here?
**A.** The Potency was “inactive”.

**Q.** What about the max response [2] of the same compound?
**A.** The max response was -8.52% (inactive).

**Q.** What about the Potency [3] of the same compound?
**A.** The Potency was “inactive”.

**Q.** What about the max response [4] of the same compound?
**A.** Its max response is -6.95% (inactive).

**Q.** What about the Potency [6] of the same compound?
**A.** The Potency was “inactive”.

**Q.** For `COc1cc(C[C@H](C)N)c(OC)cc1C`, which max response [2] is on record?
**A.** Its max response is -10.7% (inactive).

**Q.** What about the max response [4] of the same compound?
**A.** The max response was -5.3% (inactive).

**Q.** And the Potency [5]?
**A.** Its Potency is “inactive”.

**Q.** And the Potency [6]?
**A.** The Potency was “inactive”.
